Data reported in PubChem BioAssay.
The source made the active and inactive calls. Unless noted, no rule for the calls is given here.

Legend:
[1] = HepG2 liver cancer cell viability effects, profiling panel, resazurin fluorescence, 24 h, PK04 Diversity Set (AID 1172); conditions: higher = more signal
[2] = basal S. cerevisiae growth modulation, no modifier, primary screen, OD600, strain BY4716, 24 h, basal condition (AID 1173); conditions: OD600, 24 h, higher = more signal, called active from +8 up or from −8 down
[3] = MM1S myeloma cell viability, profiling panel, resazurin fluorescence, basal, 24 h, PK04 Diversity Set (AID 1174); conditions: higher = more signal, called active from +8 up or from −8 down;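 also: MM1S multiple myeloma cell line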
[4] = target: Dihydroorotate dehydrogenase (quinone), mitochondrial (Plasmodium falciparum (isolate 3D7)) (UniProt Q08210); assay: PfDHODH enzyme inhibitors, primary screen, biochemical, C-terminal His tag, absorbance 600 nm (AID 1175); conditions: DCIP absorbance 600 nm, higher = more signal, called active from +8 up or from −8 down;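 also: recombinant parasite enzyme with a five histidine tag at its C terminus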
[5] = P. aeruginosa biofilm formation inhibitors, primary screen, strain PAO1, LB-PBS medium, absorbance 600 nm (AID 1176); conditions: P. aeruginosa PAO1 growth/biofilm, A600, 12 h; higher = more signal
[6] = S. cerevisiae RM11-1a growth modifiers, primary screen, strain RM11-1a, OD600, basal, 24 h (AID 1177); conditions: OD600, 24 h, higher = more signal, called active from +8 up or from −8 down;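 also: cultures grown under basal conditions with no added stressor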
[7] = E. coli acrAB mutant growth effects, primary screen, E. coli filamentation inducers, strain DRC39, OD650, 24 h (AID 1178); conditions: higher = more signal, called active from +8 up or from −8 down;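 also: growth measured as culture turbidity by optical density at 650 nm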
[8] = E. coli acrAB mutant growth effects, primary screen, E. coli filamentation inducers, strain DRC39, OD650, 48 h (AID 1179);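 also: screen aims at cell division blockers that make cells filament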; conditions: E. coli DRC39 delta-acrAB growth, higher = more signal, called active from +8 up or from −8 down
[9] = RPMI8226 myeloma cell viability, profiling panel, resazurin fluorescence, basal, 24 h, PK04 Diversity Set (AID 1180); conditions: higher = more signal;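 also: RPMI8826 multiple myeloma cell line at 5000 cells per well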
[10] = target: E3 ubiquitin-protein ligase XIAP (Homo sapiens) (UniProt P98170); assay: XIAP binders, primary screen, biophysical, small-molecule microarray, fluorescence 635 nm (AID 1181); conditions: small-molecule microarray binding, higher = more signal;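 also: score merges 667 nm emission and signal to noise over triplicate slides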
[11] = system: XIP peptide (Xip251-270) binding; assay: small-molecule binders of XIP peptide, primary screen, biochemical, small-molecule microarray, fluorescence 635/667 nm, 0.1 µg/mL protein (AID 1182); conditions: fluorescent protein binding, 635 nm, higher = more signal, called active from +8 up or from −8 down
[12] = system: XIP peptide (Xip251-270); assay: small-molecule binders of XIP peptide, primary screen, biochemical, small-molecule microarray, fluorescence 635/667 nm, 0.5 µg/mL protein (AID 1183); conditions: small-molecule microarray binding, fluorescence 635 nm; higher = more signal
[13] = Plasmodium falciparum growth inhibition, primary screen, strain 3D7, DAPI fluorescence, 100 nL (AID 1184);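 also: parasites grown inside human red blood cells in medium with human serum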; conditions: P. falciparum 3D7 growth, 3 d, higher = more signal
[14] = target: Homeobox protein Hox-A13 (Mus musculus) (UniProt Q62424); assay: inhibitors of HoxA13-DNA binding, primary screen, biochemical, fluorescence polarization, labeled oligonucleotide (AID 1185); conditions: 15 min, higher = more signal, called active from +8 up or from −8 down
[15] = inhibitors of hydroxyurea-induced Chk1 phosphorylation, primary screen, imaging, HeLa, phospho-Chk1 antibody, percent positive cells (AID 1186); conditions: hydroxyurea-induced phospho-Chk1 immunofluorescence imaging, higher = more signal
[16] = inhibitors of hydroxyurea-induced Chk1 phosphorylation, primary screen, imaging, HeLa, phospho-Chk1 nuclear intensity (AID 1187); conditions: hydroxyurea-induced phospho-Chk1 immunofluorescence imaging, higher = more signal

Sequence of Homeobox protein Hox-A13 (Mus musculus) (Q62424 whole entry, looked up): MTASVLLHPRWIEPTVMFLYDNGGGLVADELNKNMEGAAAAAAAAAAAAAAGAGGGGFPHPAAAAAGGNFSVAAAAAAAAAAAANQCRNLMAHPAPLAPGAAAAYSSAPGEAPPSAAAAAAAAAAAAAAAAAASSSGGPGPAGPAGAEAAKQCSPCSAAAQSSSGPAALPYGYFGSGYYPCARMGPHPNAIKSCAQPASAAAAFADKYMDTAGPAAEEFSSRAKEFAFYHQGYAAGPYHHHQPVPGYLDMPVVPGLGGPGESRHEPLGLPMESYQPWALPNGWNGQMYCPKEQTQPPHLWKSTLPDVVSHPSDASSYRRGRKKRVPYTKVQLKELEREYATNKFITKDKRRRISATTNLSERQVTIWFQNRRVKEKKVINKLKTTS
Sequence of Dihydroorotate dehydrogenase (quinone), mitochondrial (Plasmodium falciparum (isolate 3D7)) (Q08210 whole entry, looked up): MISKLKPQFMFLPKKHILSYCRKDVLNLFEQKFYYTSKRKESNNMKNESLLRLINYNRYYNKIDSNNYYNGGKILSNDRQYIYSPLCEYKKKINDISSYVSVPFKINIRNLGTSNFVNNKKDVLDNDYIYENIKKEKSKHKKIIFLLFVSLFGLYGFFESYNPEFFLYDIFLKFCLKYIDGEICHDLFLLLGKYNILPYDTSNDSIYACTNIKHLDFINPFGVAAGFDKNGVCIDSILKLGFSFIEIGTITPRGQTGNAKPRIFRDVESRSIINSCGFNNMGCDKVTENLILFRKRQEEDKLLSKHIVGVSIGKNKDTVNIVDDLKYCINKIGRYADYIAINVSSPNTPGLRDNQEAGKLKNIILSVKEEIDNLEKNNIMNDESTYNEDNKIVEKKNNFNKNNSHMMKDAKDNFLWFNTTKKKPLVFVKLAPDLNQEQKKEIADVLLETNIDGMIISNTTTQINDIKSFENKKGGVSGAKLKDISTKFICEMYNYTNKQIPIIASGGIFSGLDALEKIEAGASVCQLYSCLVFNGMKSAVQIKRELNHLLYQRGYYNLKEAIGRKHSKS
Sequence of E3 ubiquitin-protein ligase XIAP (Homo sapiens) (P98170 whole entry, looked up): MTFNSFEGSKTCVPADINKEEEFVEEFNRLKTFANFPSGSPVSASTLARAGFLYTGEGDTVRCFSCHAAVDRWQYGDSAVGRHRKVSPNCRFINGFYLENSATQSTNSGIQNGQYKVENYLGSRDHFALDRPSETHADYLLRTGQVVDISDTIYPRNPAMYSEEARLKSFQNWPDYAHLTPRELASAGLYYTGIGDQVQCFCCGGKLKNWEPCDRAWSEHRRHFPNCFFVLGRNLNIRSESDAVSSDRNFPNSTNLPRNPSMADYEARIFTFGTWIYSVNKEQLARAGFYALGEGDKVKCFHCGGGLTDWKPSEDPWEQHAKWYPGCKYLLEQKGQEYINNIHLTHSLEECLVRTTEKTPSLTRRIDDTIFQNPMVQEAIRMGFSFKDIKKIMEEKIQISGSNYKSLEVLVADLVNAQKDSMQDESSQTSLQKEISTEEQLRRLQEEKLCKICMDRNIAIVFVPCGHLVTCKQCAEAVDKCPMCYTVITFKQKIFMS

SMILES | z-score [1] | z-score [2] | z-score [3] | composite z-score [4] | z-score [5] | z-score [6] | z-score [7] | z-score [8] | z-score [9] | composite z-score [10] | composite z-score [11] | composite z-score [12] | z-score [13] | z-score [14] | z-score [15] | z-score [16]
COC(=O)[C@@]1(Cc2ccc(OC)cc2)[C@H]2c3cc(C(=O)N(C)C)n(Cc4ccc(S(C)(=O)=O)cc4)c3C[C@H]2CN1C(=O)c1ccccc1 | 0.0042 | 0.0274 (inactive) | -0.19 (inactive) | -1.4 (inactive) | 2.2 (inactive) | -2.36 (inactive) | 0.366 (inactive) | -0.441 (inactive) | 0.766 | -0.0139 | 1.64 (inactive) | 0.233 | -0.0665 | -5.38 (inactive) | -0.907 (inactive) | -1.03 (inactive)
O=C1C2C=CC(C(O)c3cc(C(F)(F)F)cc(C(F)(F)F)c3)N(n3cnnc3)C2C(=O)N1Cc1ccccc1 (stereo not given) | -0.064 | -1.01 (inactive) | -0.497 (inactive) | 0.861 (inactive) | 0.933 (inactive) | 1.09 (inactive) | 0.375 (inactive) | 0.589 (inactive) | -0.394 | 0.0945 | -0.0242 (inactive) | 0.662 | -1.06 | -2.95 (inactive) | 0.506 (inactive) | 0.135 (inactive)
CO[C@H]1O[C@H](CO)[C@@H](OC(=O)Nc2ccc(C(F)(F)F)cc2)[C@H](OC(=O)Nc2ccc3c(c2)OCO3)[C@@H]1OC(=O)Nc1ccc2c(c1)OCO2 | -1.09 | 0.867 (inactive) | -2.45 (inactive) | 0.524 (inactive) | 1.54 (inactive) | 3.25 (inactive) | 1.53 (inactive) | 0.2 (inactive) | -1.97 | 0.098 | 1.42 (inactive) | 0.901 | -2.09 | -5.46 (inactive) | -0.328 (inactive) | -0.0864 (inactive)
CCCCCCc1nc(-c2ccc(OC)nc2)cc2c1[Si](C(C)C)(C(C)C)O[C@H]2c1ccccc1 | 0.153 | 0.676 (inactive) | 0.0809 (inactive) | -0.0348 (inactive) | 0.256 (inactive) | 0.056 (inactive) | 0.231 (inactive) | -0.0838 (inactive) | 0.732 | -0.241 | -0.652 (inactive) | -0.487 | -0.421 | -2.62 (inactive) | -0.732 (inactive) | -0.722 (inactive)
CO[C@H]1O[C@H](CO)[C@@H](OC(=O)Nc2ccc(Oc3ccccc3)cc2)[C@H](OC(=O)Nc2ccc3c(c2)OCO3)[C@H]1OC(=O)Nc1ccc2c(c1)OCO2 | -0.692 | 0.759 (inactive) | 0.0487 (inactive) | -0.227 (inactive) | 2.07 (inactive) | 1.11 (inactive) | 1.65 (inactive) | 0.0431 (inactive) | 0.404 | -0.0795 | 0.69 (inactive) | 0.891 | -2.33 | -5.25 (inactive) | -0.334 (inactive) | -0.152 (inactive)
